This note sets out measurements from PubChem BioAssay AID777 (Sanford-Burnham Center for Chemical Genomics, 2007).

Structures are written as SMILES. Among all 96,000 compounds or so, about 19,000 (20%) were called active. The list is a sample of the results. Values without a mark were called inactive.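 The calls were made as follows: active = blocking of liver enzyme CYP2C9 beyond about 50% at 5 µM (limit read from the data); inactive = the rest.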

The target of the assay is Cytochrome P450 2C9 (Homo sapiens) (UniProt P11712). In words: blockers of cytochrome P450 2C9 activity – biochemical, luminescence, ADME assay, primary screen (AID 777). The settings on record: CYP2C9 Supersomes, luciferin-H conversion, at 5 µM, active compounds read high.
Chain of Cytochrome P450 2C9 (Homo sapiens) (P11712 whole entry, looked up): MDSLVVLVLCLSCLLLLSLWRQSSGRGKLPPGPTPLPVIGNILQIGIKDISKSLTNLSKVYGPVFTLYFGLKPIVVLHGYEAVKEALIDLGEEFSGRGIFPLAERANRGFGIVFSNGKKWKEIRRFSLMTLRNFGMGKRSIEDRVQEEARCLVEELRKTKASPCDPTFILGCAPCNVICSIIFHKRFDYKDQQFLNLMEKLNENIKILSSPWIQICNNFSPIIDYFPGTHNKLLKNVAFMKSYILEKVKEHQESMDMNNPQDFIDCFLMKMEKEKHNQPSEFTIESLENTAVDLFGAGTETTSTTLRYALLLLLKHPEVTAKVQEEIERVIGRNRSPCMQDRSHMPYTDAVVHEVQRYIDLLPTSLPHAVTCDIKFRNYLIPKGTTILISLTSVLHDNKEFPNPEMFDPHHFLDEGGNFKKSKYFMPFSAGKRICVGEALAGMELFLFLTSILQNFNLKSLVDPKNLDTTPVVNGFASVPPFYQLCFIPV
`CC1CCc2c(sc3nc4n(c(=O)c23)CCS4)C1` (stereo not given): the inhibition is 28.1%.

In the case of `Cc1cccc(NC(=O)Nc2cccc(Oc3c(F)c(F)c(F)c(F)c3F)c2)c1`, the inhibition is 20.6%.

As for `CCOc1cc(N2CCOCC2)c(OCC)cc1NC(=O)COc1cccc2cccnc12`, the inhibition is 0%.

`CCOC(=O)/C=c1\s/c(=C\c2ccccc2OC)c(=O)n1CC(=O)N1CCOCC1`: the inhibition was 2%.

`CCSC1=C(C#N)C(=O)n2c1cc1c2CCCC1`: the inhibition is -14.3%.

Regarding `Cc1nnc(SCc2nc3ccccc3nc2C)s1`, the inhibition was -5.7%.

As to `CCN1CCc2c(C#N)c(NCc3ccccc3)nc(NCCO)c2C1`, the inhibition was 35.5%.

In the case of `CCOC(=O)C1(C(F)(F)F)N=C(N(C)C)OC(N(C)C)=N1`, the inhibition is 5.6%.

`CCCOc1ccc2c3c(c(=O)oc2c1OCCC)CCC3`: the inhibition was -0.6%.

On to `Cc1noc(C)c1S(=O)(=O)Nc1ccc(C(=O)O)cc1`, for which the inhibition is 1.8%.

As for `Nc1ccc(Nc2ccccc2)cc1`, the inhibition is 12.1%.

`COC(=O)c1sc(NC(=O)c2csc3c2CCCC3)nc1C`: the inhibition is -7.3%.

`O=C(NN1C(=O)C2C3C=CC(C4CC34)C2C1=O)c1ccc(Cl)cc1` (stereo not given): the inhibition is 9.6%.

For the compound `Cc1ccccc1S(=O)(=O)Cc1ccc(C(=O)NCCN2CCCCC2C)o1` (stereo not given), the inhibition is 11.1%.

In the case of `OCCNc1nc2ccccc2[nH]1`, the inhibition was 2.6%.

On to `Cc1ccc(-c2nnc(-c3ccc(NC(=O)c4cccs4)cc3)o2)cc1`, for which the inhibition was 56.4% (active).

With `COC(=O)C1=C(Nc2ccc(OC)cc2)C=C(C)C(C(=O)OC)C1c1ccc(C)cc1` (stereo not given), the inhibition is 51.9% (active).

With `O=C1N=C(N2CCCC2)S/C1=C\c1cccc(Br)c1`, the inhibition is -42.1%.

In the case of `COc1ccc(C(C)=O)cc1CN1C(=O)NC2(CCCCC2C)C1=O` (stereo not given), the inhibition is 9.5%.

Regarding `O=C(NCC1CCCO1)C(C(=O)c1ccccc1)n1cc(Cl)ccc1=O` (stereo not given), the inhibition was -9.3%.

Regarding `Cc1noc(C)c1S(=O)(=O)N1CCCC(C(=O)Nc2nccs2)C1` (stereo not given), the inhibition was 56.5% (active).

As to `O=C(Nc1cccn(Cc2c(Cl)cccc2Cl)c1=O)c1ccc(Cl)cc1`, the inhibition was 71.8% (active).

For `CC1(C)NC(=O)N(CCOc2cccc(Oc3ccccc3)c2)C1=O`, the inhibition is 62.5% (active).

In the case of `Cc1cc(C(F)(F)F)nn1-c1nc(-c2ccco2)cc(C(F)(F)F)n1`, the inhibition was 3.1%.

As to `c1ccc(CCc2nc(-c3ccncc3)no2)cc1`, the inhibition was 93% (active).

As to `COC(=O)Nc1sc2nc(C)cc(C)c2c1-n1cccc1`, the inhibition is 55.1% (active).

On to `O=C(Cn1nc(Cc2cccnc2)c2ccccc2c1=O)NCC1CCCO1` (stereo not given), for which the inhibition was 21.3%.

On to `CCOc1ccccc1NC(=O)C1CCC(CNc2c(N3CCOCC3)c(=O)c2=O)CC1` (stereo not given), for which the inhibition was -30.1%.

Turning to `COc1cc(C(=O)Nc2oc(-c3ccccc3)c(-c3ccccc3)c2C#N)cc(OC)c1OC`, the inhibition is 43.6%.

In the case of `CSc1ccccc1NC(=O)c1cc(C2CC2)on1`, the inhibition is -144%.

Take `O=C(Cc1c(O)c2ccccc2[nH]c1=O)NCc1ccccc1`: the inhibition is 9.8%.

Consider `CCOC(=O)N1CCN(C(=O)CN(c2ccc(C)c(C)c2)S(=O)(=O)c2ccccc2)CC1`, for which the inhibition was 72.9% (active).

As to `CCOc1ccc(CNC(=O)C2CCC(=O)N2C2CCCC2)cc1OC` (stereo not given), the inhibition is 4.4%.

On to `CCc1ccccc1NC(=O)CN(C)S(=O)(=O)c1ccc2c(c1)c(=O)n(C)c(=O)n2C`, for which the inhibition was -17.2%.

As for `O=S(=O)(NCC1CCCO1)c1ccc2ccccc2c1` (stereo not given), the inhibition is -199%.

Regarding `Cc1ccc(Cl)cc1NC(=O)COC(=O)C1CCCCC1`, the inhibition was 28.6%.

Regarding `CCOc1cc2[nH]c(=O)n(CCC(=O)NCc3ccc(OC)cc3)c(=O)c2cc1OCC`, the inhibition was -2.1%.

Turning to `COCCCNC(NC(=O)c1ccc(C)cc1)C(Cl)(Cl)Cl` (stereo not given), the inhibition was 4.7%.

As for `O=C(NCCN=C1NS(=O)(=O)c2ccccc21)c1ccc(S(=O)(=O)N2CCOCC2)cc1`, the inhibition was 46.2%.

As to `CC(=O)NC1=NC(=O)CS1`, the inhibition was 11.7%.

Take `Clc1ccc(Cn2ncc3c(NCc4cccnc4)ncnc32)cc1`: the inhibition is 49.7%.

For the compound `O=C(c1cccc(N2CCCC2=O)c1)N1CCOCC1`, the inhibition is 5.6%.

`CC(C)(CCl)C(=O)Nc1ccc(Sc2ccc(F)cc2)cc1`: the inhibition was 84.9% (active).

Consider `O=C(c1cnn2ccccc12)N1CCc2ccccc21`, for which the inhibition is -42.7%.

As for `Cc1c(-c2ccccc2)nc(N)c(C#N)c1-c1cccs1`, the inhibition was 29.3%.

For the compound `CS(=O)(=O)N1CCCC(C(=O)N2CCOCC2)C1` (stereo not given), the inhibition is -11.8%.

Consider `CCCCNC(=O)CSc1nc2ccc(NC(=O)CSc3nnc(COc4ccccc4C)n3C)cc2s1`, for which the inhibition was 75.1% (active).

As for `COc1ccc(-n2nnc3c(=O)n(CC(=O)OCc4ccccc4)cnc32)cc1`, the inhibition was -16%.

On to `O=C(Nc1ccon1)c1sc2ccccc2c1Cl`, for which the inhibition was -23.1%.

As for `COC(=O)c1sccc1N/N=C(\C)c1ccc(F)c(Cl)c1`, the inhibition was 9.3%.

For `COc1ccc(Br)cc1S(=O)(=O)N1CCN=C1C`, the inhibition is -27.3%.

`CCOc1ccc(CN(Cc2ccco2)S(=O)(=O)c2ccc(-n3cnnn3)c(OC)c2)cc1`: the inhibition is 65.1% (active).

On to `CN1CCN(CC(O)COCc2ccc3c(c2)OCO3)CC1` (stereo not given), for which the inhibition is -13.3%.

As for `Cn1ccs/c1=N\S(=O)(=O)c1ccc(C(C)(C)C)cc1`, the inhibition was 67.2% (active).

Regarding `Clc1ccc(CSc2nnc(/C=C/c3ccccc3)o2)c(Cl)c1`, the inhibition was 49.9%.

On to `N#Cc1nc(Cc2ccccc2)oc1NCCc1ccccc1`, for which the inhibition was 39.2%.

Turning to `CCOc1cccc(C(=O)Nc2cnn(Cc3ccccc3)c2)c1`, the inhibition is 10.6%.

Turning to `CCCCNC(=O)CCNC(=O)c1ccc(C(C)(C)C)cc1`, the inhibition was 41.3%.

As for `O=C(c1ccccc1)N1CCN(C(=O)N2CCCCC2)CC1`, the inhibition was 1.9%.

On to `O=C(O)c1cccc2c1C(=O)N(C1CCCCC1)C2`, for which the inhibition was -13.9%.

Take `COc1ccc(C2OC(=O)CC2C(=O)NC(C)C)cc1` (stereo not given): the inhibition is 3.6%.

For `COc1ccc(Cl)cc1C(=O)NCC#N`, the inhibition is -80.7%.

As to `COC(=O)[C@H](C)NC(=O)Nc1ccc(OC(F)(F)F)cc1`, the inhibition was -2.6%.

On to `CC(c1nnc(SCC(=O)Nc2sccc2C#N)n1-c1ccc(Cl)cc1)N(C)C` (stereo not given), for which the inhibition was 50.8% (active).

For `Cc1nc(SCC(=O)N2CCc3ccccc3C2)c2c(C)c(C)sc2n1`, the inhibition is 55.9% (active).

On to `CC(=O)c1sc2nc(SCC(=O)N3CCCCC3)[nH]c(=O)c2c1C`, for which the inhibition is 95.6% (active).

For `COC(=O)c1ccc(C(=O)Nc2cc(Cl)ccc2Cl)cc1NC(=O)c1ccccc1C`, the inhibition is -13.7%.

In the case of `CCOC(=O)c1cnc(SC)nc1Sc1ccc(Cl)cc1Cl`, the inhibition is 81.5% (active).

For the compound `C=CCNc1nc(N)c(C(=C(C#N)C#N)c2ccccc2)s1`, the inhibition is 69.6% (active).

Regarding `COc1ccc(SCc2noc(C(=O)NCC3CCCO3)c2C(=O)O)cc1` (stereo not given), the inhibition was 20.1%.

In the case of `CCOC(=O)c1ccc(COC(=O)CCc2nc(-c3ccccc3)c(-c3ccccc3)o2)cc1`, the inhibition is 85.6% (active).

Regarding `O=C(CC1OC(=O)c2ccccc21)NC1CCCCC1` (stereo not given), the inhibition was -99.1%.

Take `CC1CCN(c2nc3c(c(=O)[nH]c(=O)n3C)n2CCCc2ccccc2)CC1`: the inhibition was 40.9%.

For the compound `CN1CCc2c(sc3c2c(NCc2ccco2)nc2nnnn23)C1`, the inhibition is 45.7%.

As to `Cc1ccc(O)c(NC(=O)COc2cc(C)ccc2C)c1`, the inhibition is -59.4%.

For the compound `COc1ccc(CN2CCn3ncc(C(=O)Nc4ccc(Cl)cc4Cl)c3C2=O)cc1`, the inhibition was 14.3%.

With `CCN(CC)CCCNC(=O)c1cc(-c2cccc(Cl)c2)on1`, the inhibition is 10.4%.

In the case of `CCc1ccc2oc(=O)cc(CN3CCCCC3C)c2c1` (stereo not given), the inhibition was 54.9% (active).

In the case of `CCOc1ccccc1NC(=O)CCc1ccc(C)o1`, the inhibition is -185%.

As to `CN(C)/C=C/C(=O)c1ccccc1F`, the inhibition is 14.6%.

`CN1CCN(S(=O)(=O)c2ccc(NC(=O)c3ccco3)cc2)CC1`: the inhibition is -13.5%.

For the compound `Cc1nc2cc(S(=O)(=O)C(F)(F)F)ccc2s1`, the inhibition was 1.9%.

For the compound `CCCOc1cccc(C(=O)Nc2nnn(CCC)n2)c1`, the inhibition was 38.6%.

On to `Cc1ccc(CNC(=O)CCNS(=O)(=O)c2cccc3nonc23)cc1`, for which the inhibition is -20.4%.

Consider `CCCCc1nc2c(=O)[nH]c3ccccc3c2o1`, for which the inhibition is -4.4%.

On to `N#CC(=C1SC=CS1)c1nc(-c2ccccc2)cs1`, for which the inhibition is 52.9% (active).

As for `CC(C)CC(=O)Nc1cc(C(F)(F)F)ccc1N1CCOCC1`, the inhibition is 9.9%.

Turning to `Cc1noc(C)c1COC(=O)Cn1c(C)nc2ccccc21`, the inhibition was 10.7%.

`O=C(Nc1nsc(-c2ccccc2)n1)c1ccncc1`: the inhibition was 45.7%.

With `CCc1ccccc1NC(=O)c1cccs1`, the inhibition was -6.7%.

Regarding `CC(=O)c1nn(-c2cccc(Br)c2)cc1C(=O)c1cccc2ccccc12`, the inhibition was -72%.

For the compound `Cn1ncc2c(Nc3cccc4ccccc34)ncnc21`, the inhibition was -1.5%.

As for `Cc1cc(C(F)(F)F)nn1CC(=O)N1CCCC1`, the inhibition is 1%.

For the compound `O=C(CCCC(=O)N(CC(=O)NC1CCCC1)Cc1ccccc1Cl)Nc1ccccn1`, the inhibition is 77.3% (active).

Turning to `O=c1[nH][nH]c(C(F)(F)F)c1C=NCc1ccccc1Cl`, the inhibition was 55.5% (active).

As for `CCOc1nc(-c2ccc(OC)cc2)ccc1-c1noc(-c2cc(OC)c(OC)c(OC)c2)n1`, the inhibition was 8.3%.

Consider `CC(=O)c1cc(-c2ccccc2)[nH]c1N1CCCC1`, for which the inhibition was 12.9%.

In the case of `COc1ccc(N2CCN(Cc3cc(=O)oc4ccc5ccccc5c34)CC2)cc1`, the inhibition was 22.6%.

Consider `CCCn1c(SCC(=O)Nc2c(C)cccc2C)nnc1C(C)C`, for which the inhibition is 4.1%.

Take `O=C(COc1ccc(Cl)cc1)N1CCN(c2cccc(C(F)(F)F)c2)CC1`: the inhibition is 13.6%.
